Results reported in PubChem BioAssay AID504942 (Broad Institute, 2011).
Results with a measured potency or affinity are listed apart. The source made the active and inactive calls. No rule for the calls is given here.

experiment: HeLa cell cytotoxicity, dose response, cytotoxicity control, 48 h, plate reader, cherry-picks (AID 504942); settings: series mostly up to 38 µM; activity change, negative = toxicity: at the top concentration

SMILES	activity change, negative = toxicity
CCOC1=CC(=O)OC(c2ccccc2)C1 (centres undefined)	3.44% (inactive)
COc1ccc(/C=C/C(=O)c2ccoc2)cc1	-7.19% (inactive)
COc1ccc(CNCc2cccc(Cl)c2)cc1	1.45% (inactive)
CCNC(=O)COc1ccc2ccccc2c1	8.76% (inactive)
CO/N=C/c1cn(-c2ccc(Cl)cc2)nn1	0.942% (inactive)
CSC1=N/C(=C\C=C\c2cccs2)C(=O)S1	3.28% (inactive)
Cc1ccc2scc(CN3CCCC3)c2c1	-6.04% (inactive)
CCC(C)NS(=O)(=O)c1ccc(OC)c(Cl)c1Cl (centres undefined)	-0.92% (inactive)
O=C(NC1CCSC1)c1cccc(Cl)c1 (centres undefined)	0.981% (inactive)
CCOc1ccc(-n2cccc2C=O)cc1	9.37% (inactive)
N#CCn1c(C2CCCCC2)nc2ccccc2c1=O	5.78% (inactive)
CC(C)CCNC(=O)c1cccc(Cl)c1	-0.254% (inactive)
CCCNS(=O)(=O)c1ccc(OC)c(Cl)c1Cl	1.84% (inactive)
Cn1cccc1C(C#N)c1ccccc1C#N (centres undefined)	5.17% (inactive)
COc1ccc(C(C#N)c2ccc(Cl)nn2)cc1 (centres undefined)	-3.69% (inactive)
C=CCOC(=O)c1ccc(-n2cnc(C)n2)nc1	1.26% (inactive)
CC(C)(C)NC(=O)c1cc(Cl)ccc1[N+](=O)[O-]	-3.32% (inactive)
CCOC(=O)c1ccc(-c2ccc(C=O)o2)cc1	-9.6% (inactive)
O=[N+]([O-])c1ccc(N2CCCC2)nc1	-11.1% (inactive)
CCOC(=O)/C=C(\C)Sc1cc(=O)oc2ccccc12	26.4% (inactive)
Cc1cc(NC(=O)c2cc([N+](=O)[O-])ccc2Cl)no1	18.1% (inactive)
Clc1ccc2scc(CN3CCCC3)c2c1	6.28% (inactive)
O=C(NC1CCCC1)c1cccc(Cl)c1	-3.45% (inactive)
N#CC(c1ccc(Cl)cc1)c1ncc(C(F)(F)F)cc1Cl (centres undefined)	-7.56% (inactive)
COC(=O)c1cc(-c2ccc(OC)cc2)on1	-7.79% (inactive)
Cn1cccc1C(C#N)c1cccc(F)c1C#N (centres undefined)	-6.29% (inactive)
COC(=O)c1ccc(OC(=O)c2cccs2)cc1	-6.4% (inactive)
O=CNC1(c2ccccc2)CCCCC1	4.94% (inactive)
Clc1cccc(CNCCCSc2ncccn2)c1	-19.5% (inactive)
